# Compound activity (PubChem BioAssay)
# DT40 TDP1 CPT – growth inhibition of DT40 Tdp1-/-;hTDP1 cells with camptothecin (screen for TDP1 inhibitors); chicken DT40 Tdp1-/-;hTDP1 cells + 20 nM CPT, ATP luminescence, 48 h; Potency, µM (series often up to 46.2 µM), actives largely listed as inhibitors; 420,000 compounds, 12% hits; note: nearly all actives have a fitted effect of over 55% in size
#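 Cell growth measured by CellTiter-Glo luminescence after a minimum 48 h, 37 C compound exposure with 20 nM CPT in Tdp1-knockout DT40 cells stably expressing hTDP1, seeded 400/well; qHTS titration format.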
# HT1080 IDH1KD tx – toxicity to HT-1080 IDH1 knockdown cells (counter line) | HT-1080 IDH1 knockdown viability, ATP luminescence, 48 h | AID 686971 | 360,000 compounds, 2% hits | Potency, µM (highest dose often 46.1 µM), actives largely listed as cytotoxic
#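 Luminescent ATP read-out (CellTiter-Glo, 10 min at room temperature) after 48 h compound exposure at 37 °C gave viability of IDH1-knockdown HT-1080 cells. Activity was normalised to DMSO and cell-free wells, then fitted as concentration-response curves.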
# TDP1 cell noCPT – qHTS for Inhibitors of human tyrosyl-DNA phosphodiesterase 1 (TDP1): qHTS in cells in absence of CPT; Potency, µM (series often up to 46.2 µM), hits mostly inhibitors; AID 686978, 2013; DT40 Tdp1-/- hTDP1 cells, no CPT, ATP luminescence, 48 h; 420,000 compounds, 15% hits; note: nearly all actives have a fitted effect of over 55% in size
#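 Cells were dispensed at 400 per well, compounds added by pin tool, plates incubated ≥48 hr at 37 °C, then CellTiter-Glo added for 30 min at room temperature before luminescence reading. Line: DT40 Tdp1-/- complemented with hTDP1; camptothecin omitted.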
# KB-3-1 cytotox – kills parental KB-3-1 adenocarcinoma cells; Potency, µM (doses to about 46.1 µM), usual class: cytotoxic; 400,000 compounds, 1.4% hits; AID 1347075; KB-3-1 viability, CellTiter-Glo ATP luminescence, 72 h; note: nearly all actives have a fitted effect of over 60% in size
#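 KB-3-1 parental drug-naive adenocarcinoma cells in DMEM/10% FBS, incubated 72 h at 37 C with pin-transferred compounds across a concentration series. Viability by CellTiter-Glo luminescence; concentration-response curves fitted after normalization.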
# HT1080NT lethal – kills 2HG-producing HT-1080-NT fibrosarcoma cells; HT-1080-NT fibrosarcoma viability, CellTiter-Glo ATP luminescence, 48 h; Potency, µM (titrated, usually from 46.1 µM), usual class: cytotoxic; 360,000 compounds, 1.6% hits; AID 686970;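 note: NT is the 2HG producing partner of a matched IDH1 knockdown line; nearly all actives have a fitted effect of over 55% in size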
#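 Viability of the 2HG-overproducing fibrosarcoma line after 48 hours of compound exposure at 37 degrees C was determined by luminescence with CellTiter-Glo, and concentration-effect curves were then fitted and categorized.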
# KB-V1 cytotox – kills drug-selected multidrug resistant KB-V1 cells; 400,000 compounds, 3.4% hits; AID 1347076; KB-V1 MDR cells viability, CellTiter-Glo, 72 h; Potency, µM (highest dose often 46.1 µM), most hits filed as cytotoxic; note: nearly all actives have a fitted effect of over 60% in size
#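 In this primary screen, KB-V1 cells overexpressing P-gp are incubated with library compounds (lowest to highest concentration) for 72 h at 37 degrees C before a luminescent ATP viability read.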
# A number is an active result; . = inactive; ? = inconclusive; / = no result given; [ ] = remark or other dose. Shown are actives, neighbours in structure and some others; about 19% of the full set was active somewhere. Calls come from the whole dose curve; as a rule, active = well fitted curve in the direction sought with a large enough effect; inconclusive = small, poorly fitted or top-dose-only effect, or another doubt; inactive = no such curve, though single readings can be large; an effect the other way counts as inactive or inconclusive.
SMILES,DT40 TDP1 CPT,HT1080 IDH1KD tx,TDP1 cell noCPT,KB-3-1 cytotox,HT1080NT lethal,KB-V1 cytotox
CC(=O)[C@@]1(O)CC[C@H]2[C@@H]3C[C@H](C)C4=CC(=O)CC[C@]4(C)[C@H]3CC[C@@]21C,?,.,29.1µM,.,.,?
O=C(CCN1CC1)OCCOC(=O)CCN1CC1,5.17µM,.,4.61µM,?,.,.
CN1CCC2=C[C@@H](O)[C@@H]3OC(=O)c4cc5c(cc4C3C21)OCO5 (stereo partly specified),.[9.04 µM],/,.[9.04 µM],/,/,/
COc1c(C)cc(C(=O)C2CCCN(Cc3cccc(C)n3)C2)cc1C (stereo unspecified),?,.,21µM,.,.,.
Cc1cc(C)cc(-n2c(=O)[nH]c3ccccc3c2=O)c1,18µM,/,?,.,/,.
Cc1cc(=O)oc2c(C)c(OCC(=O)N3CCN(Cc4ccccc4)CC3)ccc12,.,.,?,.,.,?
COC(=O)C1=C(c2ccccc2OCc2ccccc2)C[C@@H]2CC[C@H]1N2C(=O)NCc1cccc(F)c1,?,.,?,.,.,.
CC(C)CCC(=O)O[C@H]1CC[C@H]2[C@@H]3CCC4=CC(=O)CC[C@]4(C)[C@H]3CC[C@]12C,.,/,.,/,/,/
CCCOC(=O)c1c(N)n(Cc2cccs2)c2nc3ccccc3nc12,18µM,.,?,.,.,.
C[C@H](N)C(=O)c1ccccc1,.,/,.,/,/,/
COC(=O)C1=C(c2ccc(F)cc2OCc2ccccc2)C[C@@H]2CC[C@H]1N2C(=O)NCCOc1ccc(OC)cc1,?,.,16.4µM,?,.,.
CCOC(=O)c1c(NC(=O)c2c(N)n(CCCOC)c3nc4ccccc4nc23)sc2c1CCCC2,.,.,?,.,.,.
C=C(C)CSc1nnc([C@@H](N)Cc2c[nH]c3ccccc23)o1,.,.,.,.,.,.
CC(C)n1c(O)c(C2c3cc(Cl)ccc3Oc3[nH]c(=O)n(C(C)C)c(=O)c32)c(=O)[nH]c1=O (stereo unspecified),2.91µM,2.31µM,2.91µM,8.2µM,5.17µM,7.31µM
CCOC(=O)c1[nH]c2ccc(OC)cc2c1C(SCC(=O)O)c1ccc(C(F)(F)F)cc1 (stereo unspecified),.,?,.,.,?,.
CC(C)S(=O)(=O)N1Cc2ccccc2-n2nncc2C1,.,.,.,.,.,.
O=c1[nH]c(=O)n(Cl)c(=O)n1Cl,.,/,.,/,/,/
CCOP(=S)(OCC)SCCSCC,.,.,.,.,.,.
O=C(c1ccc(C(F)(F)F)cc1)C1CCCN(Cc2ccc(CO)o2)C1 (stereo unspecified),?,.,?,.,.,18.4µM
CCOC(=O)c1c(-n2c(C)cc(C=C3C(=O)NC(=S)NC3=O)c2C)sc2c1CCCC2,23.1µM,?,18.4µM,?,?,.
CN(C)P1(=O)N(C)CCN1C,.,.,.,.,.,.
CC(=O)[O][Hg][c]1ccccc1,0.16µM,/,0.16µM,/,/,/
CNC(C(=O)c1ccccc1)C(OC)c1cccc([N+](=O)[O-])c1 (stereo unspecified),.,.,.,.,.,.
CC(Oc1ccccc1)C(=O)Nc1ccc(C(=O)OCc2cc(=O)n3nc(C4CC4)sc3n2)cc1 (stereo unspecified),?,/,?,.,/,?
Cc1cccc(N(C)S(=O)(=O)c2cc(-c3cnc(C4CC4)o3)ccc2C)c1,16.4µM,/,23.1µM,.,/,.
SMILES,DT40 TDP1 CPT,HT1080 IDH1KD tx,TDP1 cell noCPT,KB-3-1 cytotox,HT1080NT lethal,KB-V1 cytotox
COc1ccc(NC(=O)CSc2nc(-c3ccco3)cc(C(F)(F)F)n2)cc1OC,1.46µM,/,0.92µM,/,/,/
NCCc1c[nH]c2ccc(OCc3ccccc3)cc12,.,.,.,.,.,.
Cc1ccc(C(O)P(=O)(OCCC(C)C)c2ccc(N(C)C)cc2)cc1 (stereo unspecified),?,.,.,.,.,.
Cc1nn(Cc2ccccc2Cl)c(C)c1C(=O)OCC(=O)NC1CCCC(C)C1C (stereo unspecified),20.6µM,.,23.1µM,.,.,?
CC(OC(=O)c1cn(C)c2ccccc12)C(=O)N(C)c1ccccc1 (stereo unspecified),.,.,?,.,.,?
CCOP(=O)(CCP(=O)(OCC)OCC)OCC.C[CH2][Sn]([Cl])([Cl])[CH2]C,0.731µM,4.61µM,0.82µM,?,?,?
CC(=O)OCC1=C(C(=O)O)N2C(=O)C(NC(=O)CCCC(N)C(=O)O)C2SC1 (stereo unspecified),?,/,.,/,/,/
COC(=O)C1=C(c2ccccc2OCc2ccccc2)C[C@@H]2CC[C@H]1N2C(=O)NCCOc1ccc(OC)cc1,?,.,?,.,.,.
COc1ccc(-c2ccc3c(c2)CN(C(=O)CCc2ccccc2)Cc2cnnn2-3)cc1,?,?,?,?,?,.
[N-]=[N+]=NCCN1CCC(O)CCC1=O (stereo unspecified),.,.,.,.,.,?
COC(=O)C1=C(c2ccc(F)cc2OCc2ccccc2)C[C@@H]2CC[C@H]1N2C(=O)NCc1cccc(C(F)(F)F)c1,?,.,18.4µM,?,.,?
CCCCc1ccc2[nH]cc(CCN)c2c1,20.6µM,?,20.6µM,.,?,.
COC(=O)C1=C(c2ccc(F)cc2OCc2ccccc2)C[C@@H]2CC[C@H]1N2C(=O)NCCOc1ccccc1Cl,20.6µM,.,16.4µM,.,?,?
Cc1nn(CC(C)C)c(Cl)c1C(=O)NC1CCCCC1,.,.,.,.,.,.
COC(=O)C(O)(c1ccc(N(C)C(=O)OC(C)C)cc1)C(F)(F)F (stereo unspecified),.,.,.,.,.,.
COc1ccccc1CC(=O)N1CCN(CCc2ccccc2)CC1,.,.,?,.,.,.
Cc1cccc(NC(=O)CSc2ccc(-c3ccco3)nn2)c1,?,.,29.1µM,.,.,.
CC(C)=CCCC1(C)C=Cc2c(O)c3c(c(CC=C(C)C)c2O1)OC12C(=CC4CC1C(C)(C)OC2(C/C=C(/C)C(=O)O)C4O)C3=O (stereo unspecified),4.61µM,/,3.66µM,/,/,/
CCOC(=O)c1ccc(NC(=O)Nc2cc3c(cc2N2CCCCC2)n(CC)c(=O)n3CC)cc1,12µM,/,10µM,?,/,.
ClCCN(CCCl)c1ccc(C=Cc2ccncn2)cc1,6.51µM,.,9.2µM,.,.,.
ClCCN(CCCl)c1ccc(/C=C/c2ccnc3ccccc23)cc1,3.98µM,/,3.55µM,?,/,?
CCOc1c(Cl)cc(CNCCc2c[nH]c3ccccc23)cc1OC,?,.,14.6µM,?,?,20.6µM
